This is an account of results in the supplement of paper PMC10338343.

± gives the standard deviation.

This assay relates to EfPiwi piRISC loaded with L1MC piRNA (26 nt). Put plainly: pre-steady-state target cleavage rate (min^-1); auxiliary factor: 500 nM Ephydatia muelleri Gtsf1; guide: L1MC piRNA 5'p-UAACUAAAUACUAUGCAAGCUGUAGG; MIWI and MILI are mouse PIWI proteins and EfPiwi is from a freshwater sponge; tags in brackets are library labels; higher = faster piRNA-guided slicing of the target. In a few lines: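 For Cleave-'n-Seq, a transcribed, DNA-blocked target RNA library […] met 1 nM active affinity-purified piRISC with one synthetic guide at 33 °C for 0–8 or 0–960 min in HEPES–potassium acetate buffer, with or without 500 nM GTSF1 partner protein. Uncleaved targets were sequenced and normalised to depth and weakly complementary targets, with three trials pooled and k3 capped at 0.0001 min^-1. A burst-and-steady-state fit supplied the pre-steady-state cleavage rate.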
As for UCCUGGAUGAGCUUGCAUAGUAUUUAAGUUA, the “pre-steady-state target cleavage rate” value is 0.0082 ± 0.0031.
The same measure for UCCUGGUACAGCUUGCAUAGUAUUUGAGUUA: 0.00306 ± 0.0023.
In the case of UCCUCCUACAGCUUCCAUAGUAUUUAGAUA, the “pre-steady-state target cleavage rate” value came out at 0.00393 ± 0.0021.
Turning to UCCUGGAUGAGCUUGCAUAGUAAAUAGUUA, the “pre-steady-state target cleavage rate” value came out at 0.00329 ± 0.0025.
For “UCCUCCUACAGCUUGCAUAGUAUUUAGUUC [g2:g26:cont:t1C]” the value was 0.146 ± 0.035.
For UCCUGGAUCAGCUUGCAUAGUAUUUAGGUA, the “pre-steady-state target cleavage rate” value was 0.00436 ± 0.002.
On to UCCUGCUUCAGCUUGCAUAGUAUUUAGAUA, for which the “pre-steady-state target cleavage rate” value was 0.00521 ± 0.0024.
For UCCUCCUACAGCUUGCAUAGUUAUUAGUAA the value was 0.00524 ± 0.0028.
For UCCUCCUUCAGCUUGCAUAGUAUUUAGAAA the value was 0.00603 ± 0.0031.
For UCCUGGAUGUCGAAGGAUACUAUUUAGUUA the value was under 0.0001.
Take UCCUGGUACUGCUUGCUUAGUAUUUAGUUA: the “pre-steady-state target cleavage rate” value came to 0.00909 ± 0.0033.
The same measure for UCCUGCUUCAGCUUGCUUAGUAUUUAGUUA: 0.0238 ± 0.0068; for UCCUGCAUACAGCUUGCAUAGUAUUUAGUUA: 0.11 ± 0.032.
For UCCUGGAUGUCGAAGGAUAGUUUUUAGUUA the value was under 0.0001; for UCCUGCUACAGCUUGCAUAGUAUUAAGAAA, 0.00481 ± 0.0021; for UCCUGGAUGAGCUAGCAUAGUAAUUAGUUA, 0.00293 ± 0.0021.
